# According to PubChem BioAssay (Tox21):
# Records with an inconclusive call do not appear. Entries that show only a call come without a potency. The source made the active and inactive calls. Unless noted, calls follow the shape of the dose curve; as a rule, active = well fitted curve in the direction sought with a large enough effect in the repeat runs; inconclusive = weak or mixed curves; inactive = no such curve, though single readings can be large; an effect the other way counts as inactive or inconclusive.
# Key:
# [1] = qHTS assay for small molecules that induce genotoxicity in human embryonic kidney cells expressing luciferase-tagged ATAD5 (AID 651632); also: nearly all actives have a fitted effect of over 15% in size
# Procedure, shortened: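 A rise in luciferase signal from ATAD5-tagged HEK293T cells marks genetic stress. Cells were exposed to compounds for 16 hr at 37C, 5% CO2, then luciferase was quantified after a 30 min room-temperature incubation with Amplite.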
# [2] = qHTS assay for small molecule agonists of the p53 signaling pathway - cell viability (AID 651633; calls by dose curve; also: nearly all actives have a fitted effect of over 30% in size; also: potency is read from the fitted curve at half-maximal effect)
# Procedure, shortened: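 Viability counter-read: CellTiter-Glo luminescence (30 min, room temperature) in the same p53RE-bla plates. These plates had been exposed to compounds for 16 h at 37 C.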
# [3] = qHTS assay for small molecules that induce genotoxicity in human embryonic kidney cells expressing luciferase-tagged ATAD5 - cell viability (AID 651634; calls by dose curve; also: nearly all actives have a fitted effect of over 25% in size; also: potency is read from the fitted curve at half-maximal effect)
# Procedure, shortened: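 Cytotoxicity counter-readout: after 15.5 hr compound treatment at 37C, live-cell protease activity in ATAD5-luciferase HEK293T cells measured by CellTiter-Fluor fluorescence, 30 min development at 37C.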
# [4] = qHTS assay for small molecule disruptors of the mitochondrial membrane potential - cell viability (AID 720634; calls by dose curve; also: nearly all actives have a fitted effect of over 20% in size; also: potency is read from the fitted curve at half-maximal effect)
# Procedure, shortened: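 Cytotoxicity was quantified from ATP content by CellTiter-Glo luminescence in the same wells as the MMP dye read-out. HepG2 (2,000 cells/well) were plated overnight and exposed to compounds for 1 hr at 37 C.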
# [5] = qHTS assay for small molecule disruptors of the mitochondrial membrane potential (AID 720635); also: potency is read from the fitted curve at half-maximal effect
# Procedure, shortened: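 Mitochondrial membrane potential tracked with Mito-MPS dye, red aggregates (ex 540/em 590 nm) against green monomers (ex 490/em 535 nm). Compound treatment 1 hr at 37C, dye 30 min in HepG2.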
# [6] = qHTS assay to test for compound auto fluorescence at 590 nm (red) in HepG2 cells (AID 720674)
# Procedure, shortened: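 Red autofluorescence (Ex/Em 540/590 nm, Rose Bengal sodium equivalents) was measured in HepG2 cells, 2,000 per well in MEM plus 10% FBS, plated overnight at 37 C. Readings were taken 1 hr after adding 23 nL compound or DMSO, at 37 C and 5% CO2.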
# [7] = qHTS assay to test for compound auto fluorescence at 535 nm (green) in HepG2 cells (AID 720675)
# [8] = qHTS assay to test for compound auto fluorescence at 460 nm (blue) in HEK293 cells (AID 720678)
# Procedure, shortened: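 Blue read-out at excitation 405 nm and emission 460 nm follows overnight compound exposure of HEK293 cells at 37C in 5% CO2. Activity is given as auto fluorescence equivalency to triamterene.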
# [9] = qHTS assay to test for compound auto fluorescence at 590 nm (red) in HEK293 cells (AID 720679)
# Procedure, shortened: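 Red channel, Ex/Em 540/590nm; signal expressed as equivalency to Rose Bengal sodium. HEK293, 2,000 cells/well, 10% dialyzed FBS; 23 nL compound pinned after 4-5 hr attachment; overnight 37C/5% CO2 before reading.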
# [10] = qHTS assay to test for compound auto fluorescence at 460 nm (blue) in HEK293 cell free culture (AID 720681)
# Procedure, shortened: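 Blue fluorescence (Ex 405/Em 460 nm, triamterene-equivalent) was read immediately after pin transfer of compound or DMSO into medium (DMEM, 10% FBS) without cells.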
# [11] = qHTS assay to test for compound auto fluorescence at 535 nm (green) in HEK293 cell free culture (AID 720682)
# Procedure, shortened: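 No cells present: wells hold DMEM supplemented with 10% FBS, into which compound or vehicle is pinned. Green emission is then recorded (485 nm excitation, 535 nm emission) and scaled to fluorescein.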
# [12] = qHTS assay to test for compound auto fluorescence at 590 nm (red) in HEK293 cell free culture (AID 720683)
# Procedure, shortened: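 Red-channel autofluorescence of compounds in culture medium (DMEM, 10% FBS), no cells, measured at 540/590 nm. Rose Bengal sodium is the reference fluorophore for equivalence.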
# [13] = qHTS assay to test for compound auto fluorescence at 590 nm (red) in HepG2 cell free culture (AID 720684)
# Procedure, shortened: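 Cell-free; medium MEM + 10% FBS; compound or DMSO added by pintool; read Ex 540/Em 590 nm; Rose Bengal sodium as red reference fluorophore.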
# [14] = qHTS assay to test for compound auto fluorescence at 460 nm (blue) in HepG2 cell free culture (AID 720685)
# Procedure, shortened: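 Cell-free plates of MEM plus 10% FBS received 23 nL compound or DMSO vehicle; blue-channel (405/460 nm) intensity scored against triamterene as reference fluorophore.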
# [15] = qHTS assay to test for compound auto fluorescence at 535 nm (green) in HepG2 cell free culture (AID 720686)
# [16] = qHTS assay to test for compound auto fluorescence at 460 nm (blue) in HepG2 cells (AID 720687)
# Procedure, shortened: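 Blue-channel autofluorescence (Ex/Em 405/460 nm, triamterene-equivalent) was measured after 1 hr compound exposure at 37 C, 5% CO2. Cells were HepG2, plated overnight at 37 C in MEM plus 10% FBS.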
# [17] = qHTS assay to test for compound auto fluorescence at 535 nm (green) in HEK293 cells (AID 720680)
# [18] = molecular target: Glucocorticoid receptor (Homo sapiens) (UniProt P04150); experiment: qHTS assay to identify small molecule agonists of the glucocorticoid receptor (GR) signaling pathway (AID 720691; active = well fitted activation curve with a large enough effect in the signal ratio in the repeat runs, not every such curve was filed as active; the % refers to the signal ratio); conditions: GR-bla HeLa, beta-lactamase reporter ratio, 18 h; activation: at 62.4 µM (top of the series)
# Chain of Glucocorticoid receptor (Homo sapiens) (P04150 whole entry, looked up): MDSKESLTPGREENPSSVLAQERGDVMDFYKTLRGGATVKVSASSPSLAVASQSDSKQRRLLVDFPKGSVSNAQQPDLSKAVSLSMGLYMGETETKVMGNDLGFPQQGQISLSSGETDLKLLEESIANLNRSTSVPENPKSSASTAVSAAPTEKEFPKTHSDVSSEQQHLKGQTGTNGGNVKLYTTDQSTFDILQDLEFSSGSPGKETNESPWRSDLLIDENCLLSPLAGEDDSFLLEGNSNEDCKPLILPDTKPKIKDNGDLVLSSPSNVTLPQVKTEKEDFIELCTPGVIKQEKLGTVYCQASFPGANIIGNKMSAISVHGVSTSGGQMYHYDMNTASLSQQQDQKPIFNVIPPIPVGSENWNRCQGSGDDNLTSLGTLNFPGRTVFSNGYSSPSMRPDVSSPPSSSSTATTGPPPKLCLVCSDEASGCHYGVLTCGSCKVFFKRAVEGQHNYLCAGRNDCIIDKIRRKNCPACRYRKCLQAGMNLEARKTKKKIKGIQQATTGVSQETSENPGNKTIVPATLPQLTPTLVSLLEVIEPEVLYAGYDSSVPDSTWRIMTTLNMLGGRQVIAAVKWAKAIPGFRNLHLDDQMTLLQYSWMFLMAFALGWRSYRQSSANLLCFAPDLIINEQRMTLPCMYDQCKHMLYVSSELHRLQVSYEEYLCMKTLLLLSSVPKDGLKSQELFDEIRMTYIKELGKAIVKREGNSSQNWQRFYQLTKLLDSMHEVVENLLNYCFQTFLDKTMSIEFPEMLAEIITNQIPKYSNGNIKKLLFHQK
# Procedure, shortened: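 Agonist-mode qHTS in HeLa cells stably expressing a glucocorticoid-response-element beta-lactamase reporter. Fluorescence intensity read with FRET substrate (2 h, room temperature) after 18 h compound treatment at 37 C.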
# [19] = molecular target: Glucocorticoid receptor (Homo sapiens) (UniProt P04150); experiment: qHTS assay to identify small molecule antagonists of the glucocorticoid receptor (GR) signaling pathway (AID 720692; active = well fitted inhibition curve with a large enough effect in the signal ratio in the repeat runs, not every such curve was filed as active; the % refers to the signal ratio)
# Procedure, shortened: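 Inhibition of dexamethasone-driven (5 nM final) beta-lactamase expression was measured in GRE-reporter HeLa cells over 18 h at 37C. Fluorescence was read after 2 h with the B/G FRET substrate at room temperature.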
# [20] = qHTS assay for small molecule agonists of the p53 signaling pathway (AID 651631; calls by dose curve; also: nearly all actives have a fitted effect of over 15% in size)
# Procedure, shortened: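 Agonist mode screen using a stably integrated beta-lactamase gene under p53 response elements in HCT-116 cells. Compound exposure lasts 16 h at 37 °C; fluorescence intensity is measured following 2 h FRET substrate loading.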
SMILES,Potency [1],Potency [2],Potency [3],Potency [4],Potency [5],outcome [6],Potency [7],Potency [8],outcome [9],Potency [10],outcome [11],outcome [12],outcome [13],Potency [14],Potency [15],Potency [16],outcome [17],Potency [18],Potency [19],Potency [20]
C=CC(=O)[O][Sn]([CH2]CCC)([CH2]CCC)[CH2]CCC,inactive,0.864 µM (active),1.09 µM (active),1.93 µM (active),0.0863 µM (active),inactive,inactive,inactive,inactive,inactive,inactive,inactive,inactive,inactive,inactive,inactive,–,–,–,–
BrCCCBr,inactive,inactive,inactive,inactive,inactive,inactive,inactive,inactive,inactive,inactive,inactive,inactive,inactive,inactive,inactive,inactive,inactive,inactive,inactive,–
CC(=O)[O][Pb]([c]1ccccc1)([c]1ccccc1)[c]1ccccc1,inactive,2.73 µM (active),0.686 µM (active),30.6 µM (active),1.09 µM (active),inactive,inactive,inactive,inactive,inactive,inactive,inactive,inactive,inactive,inactive,inactive,inactive,–,–,–
O=C1C[C@@H]2OCC=C3CN4CC[C@]56c7ccccc7N1[C@H]5[C@H]2[C@H]3C[C@H]46,–,–,inactive,inactive,inactive,inactive,inactive,inactive,inactive,inactive,inactive,inactive,inactive,inactive,–,inactive,–,–,–,inactive
CC(C)C(Nc1ccc(C(F)(F)F)cc1Cl)C(=O)OC(C#N)c1cccc(Oc2ccccc2)c1 (stereo not given),inactive,inactive,inactive,inactive,49 µM (active),inactive,inactive,inactive,inactive,inactive,inactive,inactive,inactive,inactive,inactive,inactive,inactive,–,–,–
CC1(C)[C@H](/C=C2\CCSC2=O)[C@@H]1C(=O)OCc1coc(Cc2ccccc2)c1,inactive,inactive,inactive,9.69 µM (active),21.7 µM (active),inactive,inactive,inactive,inactive,inactive,inactive,inactive,inactive,inactive,inactive,inactive,inactive,inactive,–,–
CCC(OC(C)=O)C(CC(C)NC)(c1ccccc1)c1ccccc1 (stereo not given),inactive,69.2 µM (active),inactive,inactive,49 µM (active),inactive,inactive,inactive,inactive,inactive,inactive,inactive,inactive,inactive,inactive,inactive,inactive,–,–,–
ClCBr,inactive,inactive,inactive,inactive,inactive,inactive,inactive,inactive,inactive,inactive,inactive,inactive,inactive,inactive,inactive,inactive,–,inactive,–,–
CC1CN1 (stereo not given),–,inactive,–,inactive,inactive,inactive,inactive,inactive,inactive,inactive,inactive,inactive,inactive,inactive,inactive,inactive,–,–,–,inactive
